Drawing on PubChem BioAssay, this text covers composite z-score and z-score for 13 compounds.

In test [1] the test system is Human papillomavirus type 1a protein E7 (residues 44-93). As to the kind of experiment: small molecules binding HPV E7 44-93 – biochemical, small-molecule microarray, residues 44-93, 635 nm fluorescence, primary screen (AID 1108).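 Also: E7 fragment applied at 1 µg/mL in TBST for 1 h at 4 C; score combines spot fluorescence with its signal to noise ratio.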 Particulars: fluorescence 635 nm, higher = more signal.
Test [2] is described as follows: hepatitis C replication reporter changes, two-sided – Huh7 cells, luciferase reporter, HCV replication inhibitor project, primary screen (AID 1109).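 Also: huh7 hepatoma cells harbouring a luciferase neomycin HCV replicon reporter; luciferase luminescence as measure of HCV replicon replication; test concentration not given here.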 Particulars: Huh7 HCV replicon luciferase reporter, 48 h; higher = more signal.
Test [3] addresses Left-right determination factor 2 (Homo sapiens) (UniProt O00292). Description: small molecules binding LEFTY2 protein – biochemical, small-molecule microarray, 635 nm fluorescence scan, primary screen (AID 1110). Particulars: higher = more signal.
In test [4] the target is Calmodulin-1 (Homo sapiens) (UniProt P0DP23). Description: small molecules binding calmodulin-1 with EGTA – biochemical, small-molecule microarray, Cy5-labelled CALM1, profiling panel (AID 1111).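 Also: labelled calmodulin applied in Tris saline Tween buffer holding calcium plus EGTA and DTT.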 Particulars: Cy5-CALM1 binding fluorescence, higher = more signal.
For test [5] the target is unchanged. As to the kind of experiment: small molecules binding Ca-loaded calmodulin-1 – biochemical, small-molecule microarray, Cy5-labelled CALM1, plus calcium, artefact control for SMM control-protein annotation, profiling panel (AID 1112).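 Also: score merges spot fluorescence with signal to noise from triplicate slides.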 The following applies: Cy5-CALM1 binding fluorescence, higher = more signal.
Test [6] can be described thus: probe aWnt5a binding to arrayed compounds – biochemical, biotinylated probe, 635/667 nm fluorescence, primary screen (AID 1113).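 Also: score merges 667 nm fluorescence intensity with signal-to-noise per printed feature.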 The following applies: small-molecule microarray, higher = more signal.
Test [7] is described as follows: probe aShh binding to arrayed compounds – biochemical, biotinylated probe, 635/667 nm fluorescence, primary screen (AID 1114).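 Also: probe is biotin-labelled aShh protein from a stem cell growth factor screen; measures binding of labelled protein to compounds printed on the slide; score merges feature fluorescence at 667 nm with signal-to-noise.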 Particulars: small-molecule microarray, higher = more signal.
Test [8] is described as follows: probe aNog binding to arrayed compounds – biochemical, biotinylated probe, 635/667 nm fluorescence, primary screen (AID 1115).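 Also: probe is biotinylated aNog protein used at 0.15 µg/mL for 1 h at 4 C; z-score combines 667 nm fluorescence of each spot with its signal to noise.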 Particulars: small-molecule microarray, higher = more signal.
The target in test [9] is Torsin-1A-interacting protein 1 (Homo sapiens) (UniProt Q5JTV8). Description: compound microarray binding of lysate hLAP1 – cell lysate, small-molecule microarray, COS7 lysate, 635/667 nm fluorescence, primary screen (AID 1116). Particulars: 635 nm fluorescence, higher = more signal.
Chain of Torsin-1A-interacting protein 1 (Homo sapiens) (Q5JTV8 whole entry, looked up): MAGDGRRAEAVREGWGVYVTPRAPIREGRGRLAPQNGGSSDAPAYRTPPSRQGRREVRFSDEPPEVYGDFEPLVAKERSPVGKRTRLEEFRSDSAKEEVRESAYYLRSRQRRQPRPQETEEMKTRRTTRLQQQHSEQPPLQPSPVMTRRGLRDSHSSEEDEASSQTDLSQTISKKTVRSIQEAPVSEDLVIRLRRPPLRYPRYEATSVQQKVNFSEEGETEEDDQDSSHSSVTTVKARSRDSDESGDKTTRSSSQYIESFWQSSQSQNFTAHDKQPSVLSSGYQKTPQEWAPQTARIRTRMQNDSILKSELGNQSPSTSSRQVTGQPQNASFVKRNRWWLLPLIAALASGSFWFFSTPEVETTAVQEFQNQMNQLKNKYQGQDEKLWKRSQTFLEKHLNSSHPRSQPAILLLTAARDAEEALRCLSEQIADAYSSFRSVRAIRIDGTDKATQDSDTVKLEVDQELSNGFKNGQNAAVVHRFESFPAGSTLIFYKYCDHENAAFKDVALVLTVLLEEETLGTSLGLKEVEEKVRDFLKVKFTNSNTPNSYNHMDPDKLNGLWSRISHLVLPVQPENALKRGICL
Test [10] addresses Alpha-bungarotoxin (Bungarus multicinctus) (UniProt P60615). Description: compounds binding labelled alpha-BTX control protein – biochemical, small-molecule microarray, Alexa647 label, 635/667 nm fluorescence, artefact control for SMM control protein annotation, profiling panel (AID 1117). Particulars: alpha-BTX-A647 binding fluorescence, higher = more signal.

Chain of Left-right determination factor 2 (Homo sapiens) (O00292 whole entry, looked up): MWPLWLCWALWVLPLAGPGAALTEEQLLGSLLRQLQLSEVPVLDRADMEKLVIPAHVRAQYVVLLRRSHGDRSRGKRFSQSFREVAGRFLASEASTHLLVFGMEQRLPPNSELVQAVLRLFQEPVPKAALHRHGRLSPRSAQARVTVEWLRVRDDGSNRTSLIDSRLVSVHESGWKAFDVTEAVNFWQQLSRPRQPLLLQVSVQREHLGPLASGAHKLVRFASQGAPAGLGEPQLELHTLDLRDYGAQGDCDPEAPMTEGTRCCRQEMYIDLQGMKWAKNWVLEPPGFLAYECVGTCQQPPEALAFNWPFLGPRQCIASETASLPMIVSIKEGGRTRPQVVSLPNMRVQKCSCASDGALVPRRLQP
Chain of Alpha-bungarotoxin (Bungarus multicinctus) (P60615 whole entry, looked up): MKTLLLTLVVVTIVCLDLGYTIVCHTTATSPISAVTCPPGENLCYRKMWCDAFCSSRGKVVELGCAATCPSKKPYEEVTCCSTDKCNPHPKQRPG

On to `COCCOC(=O)N1C(=O)[C@@]2(c3cc(C#CCCO)ccc31)[C@H](C(=O)Nc1nc3ccccc3s1)[C@H]1C(=O)O[C@H](c3ccccc3)[C@H](c3ccccc3)N1[C@@H]2c1ccc(O)cc1`, for which the composite z-score is 1.16 in [1]; 1.09 in [3]; 0.999 in test [4]; -0.237 in test [5]; -0.0445 in [6]; 0.191 in test [7]. For the same compound, the composite z-score in test [8] was found to be 0.566; in [9] it was 0.549; in test [10] it was 1.6. The same compound gave a z-score in test [2] of -1.65.

With `O=C1OCCC/C=C\[C@H]2OC34C=CCN(c5ccc6ccccc6c5)C(=O)[C@H]3N(CCO)C(=O)[C@@H]4C12` (stereo not given in full), the composite z-score in test [1] is -0.983; in test [3] it was -1.2; in [4], 0.0755; in test [5], 0.903; in [6], -0.154; in test [7], -0.0533. Besides, the composite z-score in test [8] is -0.0631; in [9], -0.399; in test [10] it was -1.95. In test [2], this compound showed a z-score of -0.0164.

`NCCCCCNC(=O)[C@H]1C[C@H]2C(=O)N3CCC[C@H]3C(=O)N2[C@H]1c1cccc(OCCO)c1`: the composite z-score in test [1] was 1.32; in test [3], -0.397; in test [4] it was 1.35; in [5] it was 0.684; in test [6], 0.0375; in test [7], 0.14. Also, the composite z-score in test [8] was -0.403; in [9], 1.17; in test [10], 1.24. The same compound came in with a z-score in [2] of 0.5.

On to `CCCCC(CC)C(O)C1C=CC2C(=O)N(c3ccccc3)C(=O)C2N1Nc1ccccc1F` (stereo not given), for which the composite z-score in [1] is 1.41; in test [3], -0.285; in [4] it was 0.0117; in [5], -0.264; in test [6] it was 0.0768; in test [7] it was 0.341. Further, the results for the composite z-score in test [8], in [9] and in test [10] were 1.1, 0.928 and -0.176, respectively. The compound also registered a z-score in test [2] of -0.508.

In the case of `NC(=O)[C@H]1[C@@H]2C(=O)O[C@@H](c3ccccc3)[C@@H](c3ccccc3)N2[C@@H](c2ccc(OCCO)cc2)[C@]12C(=O)Nc1ccc(C#CCCO)cc12`, the composite z-score in test [1] was 0.333; in [3], -0.128; in test [4], 0.947; in test [5], 0.382; in test [6], 0.055; in [7], -0.253. Moreover, the composite z-score was -0.387 in test [8], 0.757 in test [9] and 1.59 in test [10]. Also, in test [2], the z-score was -1.39.

In the case of `CCCC=C(CCC)[C@@H](NC(=O)C(C)(C)C)c1ccc(C(=O)OC)cc1`, the composite z-score in [1] is 1.32; in [3], -0.494; in [4], 1.72; in [5], 1.43; in test [6], 0.191; in [7], 0.572. Besides, the composite z-score in test [8] worked out at 1.98; in test [9], 0.321; in test [10], 1.5. In test [2], this compound showed a z-score of -1.01.

Regarding `Cc1ccc(S[C@]2(C(=O)O)CC(=O)N(C3CCCCC3)[C@@H]2c2ccc(CO)cc2I)cc1`, the composite z-score in [1] is 1.35; in test [3], -0.326; in test [4], 1.79; in [5], 0.63; in [6], -0.113; in test [7] it was 0.351. The composite z-score in [8] was found to be 1.06; in [9] it was 1.4; in test [10], 0.763. Besides, the z-score in test [2] is -0.298.

As for `[N-]=[N+]=Nc1ccccc1C[C@]1(C(=O)NCCN2CCOCC2)COC(c2ccc(OCCCO)cc2)=N1`, the composite z-score in [1] was 1.4; in test [3] it was 0.795; in test [4] it was 0.76; in test [5] it was -0.553; in [6] it was -0.349; in test [7], -0.221. The composite z-score in test [8] was 0.624; in test [9] it was 0.101; in test [10] it was 0.536. In test [2], this compound showed a z-score of -1.92.

As to `COc1ccc([Si](C)(C)[C@@H]2[C@@H](CC(=O)N(CCO)Cc3ccccc3)O[C@]3(C(=O)N(Cc4cccc(N5CCCCC5=O)c4)c4ccccc43)[C@H]2C)cc1`, the composite z-score in test [1] was found to be 0.846; in test [3], 0.478; in test [4], 0.822; in [5], 0.645; in test [6], 0.0825; in [7] it was 0.128. In addition, the composite z-score in [8] stood at 1.73; in test [9], 0.761; in test [10], 0.672. This compound yielded a z-score in test [2] of -3.89.

Consider `COCCOC(=O)N1C(=O)[C@@]2(c3cc(C#CC4=CCCCC4)ccc31)[C@H](C(=O)Nc1nc3ccccc3s1)[C@H]1C(=O)O[C@H](c3ccccc3)[C@H](c3ccccc3)N1[C@@H]2c1ccc(O)cc1`, for which the composite z-score in [1] was 1.39; in test [3], 0.647; in test [4], 1.07; in [5] it was 0.641; in test [6], -0.15; in [7], -0.51. For the same compound, the composite z-score is -0.483 in test [8], 0.666 in [9] and 0.42 in [10]. In addition, in test [2], the z-score was -1.1.

Take `COc1ccc(C#Cc2ccc3c(c2)[C@]2(C(=O)N3)[C@H](C(=O)O)[C@H]3C(=O)O[C@H](c4ccccc4)[C@H](c4ccccc4)N3[C@@H]2c2ccc(O)cc2)cc1`: the composite z-score is 0.78 in [1]; -0.67 in test [3]; 0.695 in test [4]; 1.2 in test [5]; -0.124 in test [6]; 0.214 in [7]. Further, the composite z-score is -0.0446 in test [8], 0.286 in test [9] and -0.204 in test [10]. Moreover, the z-score in test [2] is -1.43.

`NC(=O)NCC#Cc1ccc2c(c1)[C@]1(C(=O)N2)[C@H](c2ccccc2OCCO)N2[C@H](c3ccccc3)[C@H](c3ccccc3)OC(=O)[C@H]2[C@@H]1C(=O)NC[C@H](O)c1ccccc1`: the composite z-score in [1] is 1.36; in test [3], -0.568; in test [4], -0.157; in test [5], 0.501; in test [6], -0.0981; in test [7], 0.0141. Further, the results for the composite z-score in test [8], in test [9] and in test [10] were -0.213, 0.395 and 1.1, respectively. In test [2], the z-score is -0.651.

For the compound `CS(=O)(=O)CCOC(=O)C1=CC(c2ccc(CO)cc2)=CC(C2CC2)N(Cc2sc3ccccc3c2Cl)C=C1C(=O)OCCS(C)(=O)=O` (stereo not given), the composite z-score in test [1] is 0.491; in test [3], 0.815; in test [4], 0.0782; in [5], 0.0677; in [6] it was -0.0685; in [7], 0.199. Moreover, the composite z-score in test [8] stood at 0.611; in [9], 0.702; in test [10] it was 1.89. In addition, the z-score in test [2] is -1.7.
